Laboratory results reported in PubChem BioAssay AID1745849 (National Center for Advancing Translational Sciences (NCATS), 2022).
The campaign covered roughly 2,100 compounds. About 320 (15%) were called active. Inconclusive results (about 52%) are left out. The list shows a part of the results. A number with no mark means an inactive call. The call rests on the fitted dose curve; in most records, active means well fitted cell-killing curve with a large enough effect; inconclusive means small, poorly fitted or top-dose-only effect, or effect the other way; inactive means flat fitted curve, though single readings scatter.

Assay: Viability Counterscreen for CMV-Luciferase Assay of Inhibitors of ATXN expression; further: nearly all actives have a fitted effect of over 55% in size
Details: HEK-293 CMV-luciferase cells viability, protease fluorescence, 24 h; activity change, negative = cytotoxicity: at the top concentration
Text: PI: Daniel Scoles Ph.D. University of Utah School of Medicine, Salt Lake City, Utah MLPCN Grant: NS073009 Spinocerebellar ataxia type 2 (SCA2) is a multisystem neurodegenerative disease caused by a dominantly acting mutation leading to expansion of a polyQ domain in the ataxin-2 protein (ATXN2). SCA2 patients develop progressive ataxia and later lose function in other neuronal systems. Prominent parkinsonian signs develop in some patients. Like many neurodegenerative disorders, no symptomatic or disease-modifying treatments are known. The primary objective of the proposed research is to identify compounds inhibiting ATXN2 expression and to test them for efficacy in SCA2 mouse models. We have developed a cell-based assay paired with an in vivo mouse model using identical luciferase expression constructs. This approach takes advantage of an ATXN2-luciferase transgene, with the luciferase gene flanked by the upstream and downstream portions of the ATXN2 gene. Here we describe a 5-7 dose quantitative high thoroughput screen (qHTS) for compounds lowering ATXN2 expression. We screened the NIH Molecular Libraries Small Molecule Repository (MLSMR) and NCGC's mechanistically annotated (MIPE) and drug repurposing (NPC) collections of compounds for lowering expression of an ATXN2-luciferase reporter in HEK-293 cells. The assay is a multiplexed cell viability assay to ensure target reduction in the absence of cytotoxicity. Secondary qHTS assays included a CMV-luciferase reporter expressed in HEK-293 cells as well as a biochemical assay using recombinant luciferase to detect inhibitors of the reporter enzyme. Compounds that inhibit ATXN2 expression but is not cytotoxic were selected for confirmatory and secondary screens.
PROTOCOL TABLE (as described by Inglese J, Shamu CE and Guy RK. 2007) SEQUENCE No. (e.g., 1, 2, 3, etc.); […] (e.g., Cells, Incubation, Reagent, etc.); VALUE; DESCRIPTION. 1; Cells; 4 uL; white, solid bottom, 1536-well Greiner assay plate. 2; Incubation; 2 hr; 37 degree C in 5% humidified CO2. 3; Compounds; 23 nL; Kalypsis pintool (Wako USA) equipped with a 1536-well pin head. 4; Incubation; 24 hr; 37 degree C in 5% humidfified CO2. 5; Reagent; 1 uL; Gly-Phe-7-Amino-4-trifluoromethylcoumarin. 6; Incubation; 30 min; 37 degree C in 5% humidfified CO2. 7; Detection; Fluorescence; Viewlux plate reader (PerkinElmer). 8; Reagent; 3 uL; SteadyGlo luciferase solution (Promega). 9; Incubation; 5 min; room temperature. 10; Detection; Luminescence; ViewLux plate reader (PerkinElmer). NOTES (numbers refer to Sequence numbers above) 1. HEK-293 cells expressing CMV-luciferase reporter (designated as SC cells) were suspended in phenol-red free DMEM and dispensed in assay plates using a Multidrop Combi dispenser (Thermo Fisher Scientific). 2. Assay plates were incubated. Evaporation was prevented by covering assay plates with metal lids containing holes to allow gas diffusion. 3. Compounds were added in a dose response manner with the final concentrations of 57, 11.4, 2.28, 0.46, 0.091, 0.018, 0.0037 uM. Vehicle-only plates, with DMSO being pin-transferred to columns 5-48, were inserted uniformly at the beginning and the end of each library to monitor and record any shifts in assay performance. 5. 125 uM Gly-Phe-7-Amino-4-trifluoromethylcoumarin (MP Biomedicals) working concentration was used at a final concentration of 25 uM. 7. To assess cell viability; the assay plates were read using the ViewLux high-throughput CCD imager (PerkinElmer), wherein single end-point fluorescence measurement was acquired (excitation 405/10; emission 540/25 nm). 8. Detection reagent SteadyGlo Luciferase (Promega) was added to the assay plate. 10. Luminescence is then measured on the ViewLux imager equipped with a clear emission filter using a 2 sec exposure. […]
On the % scale 0 is the no-effect control and ±100 the full control effect; potency means the concentration at half of the fitted maximal effect.

| SMILES | Potency | activity change, negative = cytotoxicity |
| --- | --- | --- |
| COc1cccc(OC)c1C(=O)OCC(=O)NC(=O)NCc1ccccc1 | – | 2.4% |
| C/C(=N\Nc1cc(N2CCOCC2)nc(C)n1)c1cccc([N+](=O)[O-])c1 | – | -2.94% |
| Cc1csc2c(N3CCN(C(=O)Nc4ccc(Cl)c(Cl)c4)CC3)ncnc12 | – | -11.9% |
| Cc1cc(C)c(S(=O)(=O)/N=C2\C=C(Nc3ccc(C(=O)O)cc3)C(=O)c3ccccc32)c(C)c1 | 2 µM (active) | – |
| Cc1ccc(C)c(CN2CCC(CNC(=O)Nc3ccc(C)c(C)c3)CC2)c1 | – | -10.6% [at 57.5 µM] |
| CN(C)CCNC(=O)c1cccc(-c2cnc3c(NC=O)cc(/C=C/c4ccccc4)cn23)c1 | 28.2 µM (active) | – |
| CC(=O)c1sc(NC(=O)c2cc(-c3ccccc3)nn2-c2ccccc2)nc1C | – | 11.5% |
| Cc1ccc(NC(=O)/C=C/c2ccc([N+](=O)[O-])s2)c(C)c1 | – | 10.5% |
| CCCCC(=O)OCC(=O)C1(O)Cc2c(O)c3c(c(O)c2C(OC2CC(NC(=O)C(F)(F)F)C(O)C(C)O2)C1)C(=O)c1c(OC)cccc1C3=O (stereo not drawn) | 8.91 µM (active) | – |
| CN(C)CCNC(=O)c1cccc(-c2cnc3c(NC=O)cc(-c4cccs4)cn23)c1 | – | -19.3% [at 57.5 µM] |
| O=C(c1ccoc1)N1CCN(c2cc(-c3ccco3)nc3cc(-c4ccccc4)nn23)CC1 | – | -18.2% [at 57.5 µM] |
| c1ccc(Nc2nc(N3CCCCC3)nc(N3CCNCC3)n2)cc1 | – | 3.96% [at 57.5 µM] |
| COC(=O)c1c(C)oc2ccc(N(C(=O)c3ccncc3)S(=O)(=O)c3ccc(C)cc3C)cc12 | – | -27.7% |
| O=C(CSc1n[nH]c(-c2ccccn2)n1)Nc1ccc(F)cc1 | 17.8 µM (active) | – |
| C/C(=N\NC(=O)c1cccc2ccccc12)c1ccccn1 | 1.41 µM (active) | – |
| CN1C(=O)/C(=C/c2ccccc2F)Sc2ccc(C(=O)N3CCCC3)cc21 | – | -30% [at 57.5 µM] |
| COc1cc(C)c(C(=O)CC(=O)c2c(C)cc(OC)cc2C)c(C)c1 | – | 5.25% |
| CC(C)CCNC(=O)COc1cccc2c1OC(C)(C)C2 | – | 3.34% [at 57.5 µM] |
| N#Cc1cc2cc3c(cc2nc1SCC(=O)N1CCOCC1)OCCO3 | – | 0.63% |
| COc1ccc([C@@]2(C(C)C)ON(c3ccccc3C(F)(F)F)C2=O)cc1 | – | -16.8% |
| C=CCn1c(C)c(/C=C/c2cc[n+](C)cc2)c2ccccc21 | – | 5.96% |

| SMILES | Potency | activity change, negative = cytotoxicity |
| --- | --- | --- |
| Cc1ccccc1C(=O)/C(C#N)=N/Nc1c(C)n(C)n(-c2ccccc2)c1=O | 10 µM (active) | – |
| Oc1ccc(Cl)c2cccnc12 | – | 25% [at 57.5 µM] |
| CCCCNC(=O)C1(C)CCCCN1Cc1ccccc1-c1ccccc1 (stereo not drawn) | – | -15.7% [at 57.5 µM] |
| CCn1c2ccccc2c2cc(NC(=O)COC(=O)C3CCC(=O)N3)ccc21 (stereo not drawn) | – | -17.1% [at 57.5 µM] |
| c1ccc(COc2ncnc3c2ncn3CCCN2CCN(Cc3cccc4ccccc34)CC2)cc1 | 25.1 µM (active) | – |
| CCc1c(C)nc2ncnn2c1N1CCC(C(=O)Nc2ccc(C)cc2)CC1 | – | 10.1% [at 57.5 µM] |
| COc1cc2nc(N(C)C)nc(N)c2cc1OC | 25.1 µM (active) | – |
| CN(C)CCCN(C(=O)c1ccc(S(=O)(=O)N2CCCC2)cc1)c1nc2ccc(Br)cc2s1 | 31.6 µM (active) | – |
| Cc1ccc(C)c(N2CCN(C(=O)CCCCCn3c(=S)[nH]c4ccc(N5CCOCC5)cc4c3=O)CC2)c1 | – | -23.9% |
| O=C(N/N=C\c1cc(Cl)ccc1O)c1ccc(S(=O)(=O)N2CCCCC2)cc1 | – | 9.18% |
| Cc1ccc2cc(C#N)c(N3CCN(C(=O)c4ccccc4)CC3)nc2c1 | – | -14.6% [at 57.5 µM] |
| Cc1nc(SCc2ccc(C(=O)O)cc2)nc2c1CCCC2 | – | -2.96% |
| O=C(NNC(=O)c1cnccn1)c1ccc(Cl)c(Cl)c1 | 22.4 µM (active) | – |
| Cc1ccc(/C=C2/CNC/C(=C/c3ccc(C)cc3)C2=O)cc1 | 8.91 µM (active) | – |
| O=C(c1cccc(Cl)c1)c1nn(-c2ccccc2)c(=O)cc1C(F)(F)F | 22.4 µM (active) | – |
| C/C(=C\C(=O)c1ccc(Br)cc1)NNC(=O)c1ccc(O)cc1 | 12.6 µM (active) | – |
| Cn1cc(SCC(=O)Nc2nc3ccccc3s2)c2ccccc21 | – | -20.3% |
| O=C(CN1C(=O)c2ccccc2S1(=O)=O)c1ccc(O)c(O)c1 | – | -3.1% |
| O=C(NC(c1ccccc1)c1c(O)ccc2ccccc12)c1ccccc1Cl (stereo not drawn) | – | -29.6% |
| CC(=O)c1cccc(-c2ccnc3c2CC(C(=O)Nc2ccc(F)c(Cl)c2)O3)c1 (stereo not drawn) | – | -24.2% |
| CN(C)CCNc1cccc2sc3ccc(O)cc3c(=O)c12 | 12.6 µM (active) | – |

| SMILES | Potency | activity change, negative = cytotoxicity |
| --- | --- | --- |
| Cc1cc(C(=O)CN2C(=O)c3ccccc3S2(=O)=O)c(C)n1CC1CCCO1 (stereo not drawn) | – | 7.21% [at 57.5 µM] |
| COc1ccccc1C(=O)Nc1nc(-c2ccc(S(=O)(=O)N3CCOCC3)cc2)cs1 | – | -25% |
| CCCCC1C(=O)CC[C@H]2[C@@H]1CC(=O)[C@@H]2C/C=C\CCCC(=O)O (stereo partly drawn) | – | -4.83% |
| CCN1C(=O)C(CC(=O)Nc2ccc(OC)cc2)N(CCc2ccc(F)cc2)C1=S (stereo not drawn) | – | -29.9% |
| O=C(NCC(=O)N1CC(O)CC1C(=O)N1CCCC1C(=O)OCc1ccccc1)OCc1ccccc1 (stereo not drawn) | – | -1.71% |
| CN(C)CCNc1ncnc2c1ncn2[C@H]1CN(Cc2ccc(-c3ccccc3)cc2)C[C@@H](CO)O1 | – | -5.63% [at 57.5 µM] |
| Cn1c(CO)cnc1S(=O)(=O)Cc1ccc([N+](=O)[O-])cc1 | – | -1.7% [at 57.5 µM] |
| NS(=O)(=O)c1ccc(CCNc2nn3c(-c4cccc(OC(F)(F)F)c4)cnc3s2)cc1 | – | -22.9% |
| CN1CCN(c2nc(-c3ccccn3)nc3ccccc23)CC1 | – | -17.1% [at 57.5 µM] |
| Cc1cc(C)nc(/N=C(\N)Nc2ccc(OCc3ccccc3)cc2)n1 | – | -27.6% [at 57.5 µM] |
| N#C/C(=C\C=C\c1ccccc1[N+](=O)[O-])C(=O)NCc1ccccc1 | 3.16 µM (active) | – |
| O=c1cc(-c2ccncc2)oc2c1ccc1ccccc12 | – | -29.1% [at 57.5 µM] |
| CC(C)CC(NC(=O)c1ccc(Cl)cc1)C(=O)OCC(=O)c1ccc2c(c1)NC(=O)CO2 (stereo not drawn) | 14.1 µM (active) | – |
| CC(O)CNCCNCc1c(OCc2ccccc2)ccc2ccccc12 (stereo not drawn) | – | -11.2% [at 57.5 µM] |
| Cn1nccc1C(=O)N1CCCC(C(=O)c2cccc3ccccc23)C1 (stereo not drawn) | – | -25.3% [at 57.5 µM] |
| Cc1ccc(-c2ccc(/C=N/c3ncn[nH]3)o2)cc1Cl | – | -27.7% |
| Cc1c(N/N=C(\C#N)C(=O)c2ccc(Cl)cc2)c(=O)n(-c2ccccc2)n1C | 2.51 µM (active) | – |
| CCc1cc[n+](C2=C([O-])c3ccccc3C(=O)/C2=N\S(=O)(=O)c2cccs2)cc1 | 17.8 µM (active) | – |
| Cc1ccc(/C=C2\SC(=S)N(CCCC(=O)Nc3cc(C)on3)C2=O)cc1 | – | -24.9% |
| CN(C)CCNc1ccc2ncn3c4ccc(O)cc4c(=O)c1c23 | – | 7.3% |
| Cc1cc(C)nc(/N=C(\N)Nc2ccc(C(C)C)cc2)n1 | – | -6.78% |
